# Source: PubChem BioAssay (EPA / NIEHS)
# Records with an inconclusive call do not appear. Activity calls are given as the source filed them. How the source made its calls: active means hit-call score of the fitted dose curve at least 0.9, where 1 is the maximum; inconclusive means response in the unintended direction; inactive means score below 0.9.
# Legend:
# [1] = TOX21_p53_BLA_p2_viability: Viability Assessment in the Tox21 HCT-116 p53 Agonism Beta-lactamase Assay, Phase 2 (AID 2283591);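 further: compound exposure lasted 16 h at 37 °C; actives lower the ATP signal meaning cytotoxicity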
# Method in brief: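 Cytotoxicity readout: CellTiter-Glo ATP luminescence, 30 min at room temperature, after the beta-lactamase read. Cells were HCT116 exposed 16 h at 37C to compounds pin-transferred at 217-fold dilution from DMSO stocks.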
# [2] = TOX21_p53_BLA_p3_viability: Viability Assessment in the Tox21 HCT-116 p53 Agonism Beta-lactamase Assay, Phase 3 (AID 2283593);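 further: cells exposed to compound for 16 h before reading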
# Method in brief: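 Cellular ATP was quantified by CellTiter-Glo luminescence, read after 30 min at room temperature. Beforehand, HCT116 cells (4000/well) received compound 5 h post-seeding, 217-fold diluted from DMSO, then incubated 16 h at 37C.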
# [3] = biological target: Cellular tumor antigen p53 (Homo sapiens) (UniProt P04637); test: TOX21_p53_BLA_p3_ratio: Tox21 HCT-116 p53 Agonism Beta-lactamase Assay, Ratio, Phase 3 (AID 2283596)
# Method in brief: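 Cells were seeded at 4000/well, rested 5 h at 37C, then dosed with DMSO compound solutions (217-fold dilution) for 16 h. CCF4-AM substrate was loaded for 2 h at room temperature, and the 460/530 nm emission ratio was fitted for gain of signal versus DMSO.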
# [4] = TOX21_p53_BLA_p4_viability: Viability Assessment in the Tox21 HCT-116 p53 Agonism Beta-lactamase Assay, Phase 4 (AID 2283597);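 further: hits lower the luminescence signal meaning cytotoxicity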
# Method in brief: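 Viability is taken as cellular ATP: after 16 h compound exposure of HCT116 cells and a 2 h room-temperature CCF4-AM substrate step, CellTiter-Glo reagent is added and luminescence is measured 30 min later.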
# [5] = biological target: Cellular tumor antigen p53 (Homo sapiens) (UniProt P04637); test: TOX21_p53_BLA_p5_ratio: Tox21 HCT-116 p53 Agonism Beta-lactamase Assay, Ratio, Phase 5 (AID 2283599)
# Method in brief: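 Beta-lactamase reporter ratio (blue 460 nm over green 530 nm, 405 nm excitation) after 2 h CCF4-AM loading, in HCT-116 cells exposed 16 h at 37 C to compounds pinned at 217-fold dilution. Increases relative to DMSO baseline scored.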
# [6] = biological target: Cellular tumor antigen p53 (Homo sapiens) (UniProt P04637); test: TOX21_p53_BLA_p4_ratio: Tox21 HCT-116 p53 Agonism Beta-lactamase Assay, Ratio, Phase 4 (AID 2283601)
# Method in brief: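 Signal is the blue/green (460nm/530nm) ratio of cleaved versus uncleaved CCF4-AM substrate, read after 2 h substrate loading. Cells were HCT116 carrying the p53-responsive beta-lactamase reporter, dosed 16 h at 37C, 5% CO2; CellTiter-Glo measured in parallel.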
# [7] = TOX21_p53_BLA_p5_viability: Viability Assessment in the Tox21 HCT-116 p53 Agonism Beta-lactamase Assay, Phase 5 (AID 2283600)
# Method in brief: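 Viability is taken from cellular ATP content, measured by luciferase luminescence in the same wells after the beta-lactamase ratio read. Cells are seeded at 4000 per well and exposed to DMSO-dissolved compounds, diluted 217-fold, for 16 h.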
# Chain of Cellular tumor antigen p53 (Homo sapiens) (P04637 whole entry, looked up): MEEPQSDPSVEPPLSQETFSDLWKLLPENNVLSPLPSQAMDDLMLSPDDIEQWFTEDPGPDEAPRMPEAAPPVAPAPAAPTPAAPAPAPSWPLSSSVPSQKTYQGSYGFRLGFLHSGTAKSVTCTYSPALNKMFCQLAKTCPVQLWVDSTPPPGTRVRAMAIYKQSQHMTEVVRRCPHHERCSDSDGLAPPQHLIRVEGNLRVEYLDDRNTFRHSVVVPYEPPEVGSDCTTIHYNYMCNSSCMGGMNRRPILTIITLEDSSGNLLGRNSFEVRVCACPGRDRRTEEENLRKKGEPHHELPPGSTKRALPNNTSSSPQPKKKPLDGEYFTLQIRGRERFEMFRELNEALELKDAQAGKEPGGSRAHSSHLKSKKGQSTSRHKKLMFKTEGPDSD
smiles,measurement,setting,value
Oc1c(Cl)c(Cl)cc(Cl)c1Cl,outcome,[1],inactive
same,outcome,[2],inactive
same,AC50,[3],13.4 µM (active)
same,outcome,[4],inactive
same,AC50,[5],18.7 µM (active)
same,AC50,[6],22.6 µM (active)
CSCCCN=C=S,outcome,[1],inactive
same,outcome,[2],inactive
same,AC50,[3],20.9 µM (active)
same,outcome,[5],inactive
same,outcome,[7],inactive
Nc1ccccc1C(=O)O,outcome,[1],inactive
same,outcome,[2],inactive
same,outcome,[3],inactive
same,outcome,[5],inactive
same,outcome,[7],inactive
same,outcome,[6],inactive
c1ccc2c(c1)Sc1ccccc1N2CC1CN2CCC1CC2 (stereo unspecified),outcome,[1],inactive
same,outcome,[2],inactive
same,outcome,[3],inactive
same,AC50,[4],29.1 µM (active)
same,outcome,[7],inactive
C=CC[C@]1(O)CC[C@H]2[C@@H]3CCC4=CCCC[C@@H]4[C@H]3CC[C@@]21C,outcome,[1],inactive
same,outcome,[2],inactive
same,outcome,[4],inactive
[O]=[Cr](=[O])([OH])[O][Cr](=[O])(=[O])[OH],AC50,[1],15.1 µM (active) [middle of 4 runs]
same,AC50,[2],11.4 µM (active) [middle of 4 runs]
same,AC50,[4],18.4 µM (active) [middle of 4 runs]
same,AC50,[5],13.2 µM (active) [middle of 4 runs]
same,AC50,[7],28.1 µM (active) [middle of 4 runs]
same,AC50,[6],13.6 µM (active) [middle of 4 runs]
